Source: PubChem BioAssay (NCATS)
Inconclusive results are not listed. The source made the active and inactive calls. Calls follow the shape of the dose curve; as a rule, active = well fitted activation curve with a large enough effect; inconclusive = small, poorly fitted or top-dose-only effect; inactive = no such curve, though single readings can be large or run the other way.

What follows are molecules tested against Cellular tumor antigen p53 (Homo sapiens) (UniProt P04637) (assay: Primary qHTS for small molecule compounds that upregulate eGFP-tagged delta133p53alpha (in N-terminal) cells. (AID 2060322;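 also: series mostly up to about 56 µM; 0% = DMSO vehicle and 100% = reference activator; nearly all actives have a fitted effect of over 75% in size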)). Settings: NCI-H358 eGFP-delta133p53alpha fluorescence, 24 h; activation: stronger effect = higher value.
Chain of Cellular tumor antigen p53 (Homo sapiens) (P04637 whole entry, looked up): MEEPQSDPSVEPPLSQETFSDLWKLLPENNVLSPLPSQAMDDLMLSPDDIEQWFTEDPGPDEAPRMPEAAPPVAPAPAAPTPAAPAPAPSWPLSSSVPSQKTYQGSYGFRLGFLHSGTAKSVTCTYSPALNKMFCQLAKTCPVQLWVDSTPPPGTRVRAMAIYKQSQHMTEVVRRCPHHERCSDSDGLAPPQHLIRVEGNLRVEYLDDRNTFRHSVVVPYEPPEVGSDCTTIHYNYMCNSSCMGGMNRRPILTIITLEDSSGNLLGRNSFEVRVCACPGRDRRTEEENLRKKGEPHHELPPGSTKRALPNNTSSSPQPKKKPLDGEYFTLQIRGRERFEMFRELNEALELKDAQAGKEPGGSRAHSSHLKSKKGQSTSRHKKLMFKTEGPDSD
Procedure, shortened: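 NCI-H358 cells pre-induced 24 h with 10 ng/ml doxycycline to express N-terminal eGFP-delta133p53alpha, then dosed 24 h at 37C without doxycycline; fixed, Hoechst-stained, GFP intensity by laser scanning cytometry, normalized to DMSO (0%) and 57.5 uM 5-azacytidine (100%).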

| SMILES | activation |
| --- | --- |
| CC(=O)OC[C@H]1O[C@@](COC(C)=O)(O[C@H]2O[C@H](COC(C)=O)[C@@H](OC(C)=O)[C@H](OC(C)=O)[C@H]2OC(C)=O)[C@@H](OC(C)=O)[C@@H]1OC(C)=O | 10.7% (inactive) |
| O=C(O)[C@H]1O[C@H](Oc2cc3oc(-c4ccccc4)cc(=O)c3c(O)c2O)[C@H](O)[C@@H](O)[C@H]1O | 28.4% (inactive) |
| CCCCC(O)/C=C(C)/C=C/C=C/C(=O)N1CCCC1=O (stereo not given) | 13.4% (inactive) |
| Cn1c([N+](=O)[O-])cnc1COC(N)=O | -9.6% (inactive) |
| Cc1c(N)cccc1C(F)(F)F | -19.8% (inactive) |
| COC(=O)c1ccc(O)cc1 | 7.34% (inactive) |
| CC(=O)N[C@@H](CCC(N)=O)C(=O)O | -8.37% (inactive) |
| C=CC1(C)CC(=O)C2(O)C(C)(O1)C(OC(C)=O)C(O)C1C(C)(C)CCC(O)C12C (stereo not given) | -19.1% (inactive) |
| CCOc1ccccc1C(N)=O | -11.9% (inactive) |
| C[n+]1ccccc1/C=N/O | 15.3% (inactive) |
| CC(C)OC(=O)c1cc2c(OCC(O)CNC(C)(C)C)cccc2[nH]1 (stereo not given) | 20.9% (inactive) |
| CCC1NC(=O)c2cc(S(N)(=O)=O)c(Cl)cc2N1 (stereo not given) | -21.8% (inactive) |
| C=CCSCC1Nc2cc(Cl)c(S(N)(=O)=O)cc2S(=O)(=O)N1 (stereo not given) | -36.8% (inactive) |
| NC1CCC(Nc2nc(Nc3ccc(C(=O)N4CCCCC4)cc3)c3ncn(-c4cccc(F)c4)c3n2)CC1 (stereo not given) | -1.24% (inactive) |
| CN(C)C(=N)N=C(N)N | 2.2% (inactive) |
| CCCCN=C(N)NC(=N)N | 9.6% (inactive) |
| CC(C)N(CC[C@H](c1ccccc1)c1cc(CO)ccc1O)C(C)C | 16.8% (inactive) |
| COc1ccc(C(C)=O)c(O)c1 | 14.5% (inactive) |
| CCN(CC)CCc1nc(-c2ccccc2)no1 | -25.1% (inactive) |
| CC(C)=CCCC(C)=CCCC(C)=CCCC(C)=CCCC(C)=CCCC(C)=CCCC(C)=CCCC(C)=CCCC(C)=CCO | 8.65% (inactive) |

| SMILES | activation |
| --- | --- |
| COc1ccnc2c1CCCCC2S(=O)c1nc2ccccc2[nH]1 (stereo not given) | 11.9% (inactive) |
| CCOc1cc(NC(C)=O)ccc1C(=O)OC | -3.95% (inactive) |
| C=CC1=C(C(=O)O)N2C(=O)[C@@H](NC(=O)C(=NO)c3csc(N)n3)[C@H]2SC1 | -4.61% (inactive) |
| Cc1c(C)n(Cc2ccccc2)c2ccc(C(=O)OCCN(C)C)cc12 | -0.837% (inactive) |
| CC(C)C(=O)OCc1cccc(OC(=O)[C@@H]2N3C(=O)[C@@H](NC(=O)Cc4ccccc4)[C@H]3SC2(C)C)c1 | -5.86% (inactive) |
| O=C(C=Cc1ccc(/C=C/C(=O)Nc2ccc(C3=NCCN3)cc2)cc1)Nc1ccc(C2=NCCN2)cc1 | -8.95% (inactive) |
| CNC1[C@H](O)C(O[C@@H]2C(O)C(O[C@H]3O[C@H]([C@@H](C)NC)CC[C@H]3N)[C@@H](N)C[C@H]2N)OC[C@]1(C)O (stereo not given in full) | -1.3% (inactive) |
| CC(O)=C(C#N)C(=O)Nc1ccc(C(F)(F)F)cc1 | 11.7% (inactive) |
| Cc1ccc(/C=N/n2c(-c3ccccc3)csc2=S)cc1 | 24.3% (inactive) |
| O=C(O)CCC(=O)c1ccc(-c2ccccc2)cc1 | -11.9% (inactive) |
| CN(C/C=C/C#CC(C)(C)C)Cc1cccc2ccccc12 | -0.565% (inactive) |
| Cc1c[nH]c2ccccc12 | 17.6% (inactive) |
| CN1N=C(C(N)=O)CCC1=O | -6.21% (inactive) |
| NC(=O)NN=Cc1ccc([N+](=O)[O-])o1 | 13.5% (inactive) |
| Cc1nc2n(c(=O)c1CCN1CCC(C(=O)c3ccc(F)cc3)CC1)CCS2 | 23.2% (inactive) |
| Oc1cccc2[nH]ccc12 | -5.08% (inactive) |
| Oc1ccccc1 | -1.69% (inactive) |
| NCc1ccc(S(N)(=O)=O)cc1 | -15.9% (inactive) |
| Cc1onc(-c2ccccc2)c1C(=O)N[C@@H]1C(=O)N2[C@@H](C(=O)O)C(C)(C)S[C@@H]12 | -7.66% (inactive) |
| O=c1[nH]c(=O)n([C@H]2O[C@H](CO)[C@@H](O)[C@@H]2O)cc1/C=C\Br | 3.35% (inactive) |
